{"source": "the supplement of paper PMC11172423", "key": {"[1]": {"test_system": "Falciformispora senegalensis CBS197.79", "experiment": "growth relative to untreated control; higher = less inhibition, active = 20 or less", "summary_of_the_method": "(§1)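 Compound at 100 or 25 µM was applied for 7 days at 37 °C to hyphal fragments of M. mycetomatis MM55 or F. senegalensis CBS197.79 in 96-well plates. Fragments were suspended in colourless RPMI 1640 with L-glutamine and MOPS at 68–72% transmission at 660 nm, and viability was read with MTS (2 h, 490 nm) or resazurin (600 nm). Growth is reported as blank-corrected metabolic activity relative to the blank-corrected untreated growth control.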"}, "[2]": {"test_system": "Madurella mycetomatis MM55", "experiment": "growth relative to untreated control; higher = less inhibition, active = 20 or less", "summary_of_the_method": "as §1"}}, "note": "Values without a mark were called inactive.", "data": [{"smiles": "Cc1noc(C2CN(C(=O)c3ccc(Nc4nccc(-c5ccc(Cl)cc5)n4)cc3)C2)n1", "values": [{"measurement": "growth", "setting": "[1]; 25 µM", "value": 73.8, "unit": "%"}, {"measurement": "growth", "setting": "[1]; 100 µM", "value": 99.2, "unit": "%"}]}, {"smiles": "Cc1cnc2nc(NC3COc4ccccc43)nc(NC(C3CC3)C3CC3)c2c1", "note": "(centres undefined)", "values": [{"measurement": "growth", "setting": "[1]; 25 µM", "value": 83.2, "unit": "%"}, {"measurement": "growth", "setting": "[1]; 100 µM", "value": 33.4, "unit": "%"}]}, {"smiles": "O=C(NC(CCO)C1CCCCC1)c1cc2ccc(C(F)(F)F)cc2[nH]1", "note": "(centres undefined)", "values": [{"measurement": "growth", "setting": "[1]; 25 µM", "value": 79.2, "unit": "%"}, {"measurement": "growth", "setting": "[1]; 100 µM", "value": 100, "unit": "%"}]}, {"smiles": "C=CC(=O)Nc1cc(Nc2nccc(-c3cn(C)c4ccccc34)n2)c(OC)cc1N(C)CCN(C)C", "values": [{"measurement": "growth", "setting": "[1]; 25 µM", "value": "7.88% (active)"}, {"measurement": "growth", "setting": "[1]; 100 µM", "value": "12.6% (active)"}]}, {"smiles": "CC(N)CCn1c(Nc2cc(Cl)cc(C(F)(F)F)c2)nc2cnc(NC(C)(C)C)nc21", "note": "(centres undefined)", "values": [{"measurement": "growth", "setting": "[1]; 25 µM", "value": "19.4% (active)"}, {"measurement": "growth", "setting": "[1]; 100 µM", "value": "12.8% (active)"}]}, {"smiles": "CC[C@H](Nc1ncnc2[nH]cnc12)c1nc2cccc(F)c2c(=O)n1-c1ccccc1", "values": [{"measurement": "growth", "setting": "[1]; 25 µM", "value": 98, "unit": "%"}, {"measurement": "growth", "setting": "[1]; 100 µM", "value": 98.4, "unit": "%"}]}, {"smiles": "CC[C@H](C)[C@H]1O[C@]2(C=C[C@@H]1C)C[C@@H]1C[C@@H](C/C=C(\\C)[C@@H](O[C@H]3C[C@H](OC)[C@@H](O[C@H]4C[C@H](OC)[C@H](NC(C)=O)[C@H](C)O4)[C@H](C)O3)[C@@H](C)/C=C/C=C3\\CO[C@@H]4[C@H](O)C(C)=C[C@@H](C(=O)O1)[C@]34O)O2", "values": [{"measurement": "growth", "setting": "[1]; 25 µM", "value": 101, "unit": "%"}, {"measurement": "growth", "setting": "[1]; 100 µM", "value": 91.4, "unit": "%"}]}, {"smiles": "COc1ccc(-n2nc(C(N)=O)c3c2C(=O)N(c2ccc(N4CCCCC4=O)cc2)CC3)cc1", "values": [{"measurement": "growth", "setting": "[1]; 25 µM", "value": 104, "unit": "%"}, {"measurement": "growth", "setting": "[1]; 100 µM", "value": 91.6, "unit": "%"}]}, {"smiles": "CCc1nn2c(Nc3ccncc3)cc(C)nc2c1-c1ccccc1", "values": [{"measurement": "growth", "setting": "[1]; 25 µM", "value": 88.3, "unit": "%"}, {"measurement": "growth", "setting": "[1]; 100 µM", "value": 92.6, "unit": "%"}]}, {"smiles": "FC(F)(F)c1ccnc(Nc2cn3cc(-c4ccc(N5CCOCC5)nc4)ccc3n2)n1", "values": [{"measurement": "growth", "setting": "[1]; 25 µM", "value": 91.1, "unit": "%"}, {"measurement": "growth", "setting": "[1]; 100 µM", "value": 92.1, "unit": "%"}]}, {"smiles": "CO[C@@H](C(=O)N1Cc2[nH]nc(NC(=O)c3ccc(N4CCN(C)CC4)cc3)c2C1)c1ccccc1", "values": [{"measurement": "growth", "setting": "[1]; 25 µM", "value": 103, "unit": "%"}, {"measurement": "growth", "setting": "[1]; 100 µM", "value": 102, "unit": "%"}]}, {"smiles": "COc1cc(OC)c2c(O)nc(-c3cc(C)c(OCCO)c(C)c3)nc2c1", "values": [{"measurement": "growth", "setting": "[1]; 25 µM", "value": 103, "unit": "%"}, {"measurement": "growth", "setting": "[1]; 100 µM", "value": 97.6, "unit": "%"}]}, {"smiles": "CCc1ccc2c(c1O)CCN(C)C2Cc1ccccc1Cl", "note": "(centres undefined)", "values": [{"measurement": "growth", "setting": "[1]; 25 µM", "value": 78.3, "unit": "%"}, {"measurement": "growth", "setting": "[1]; 100 µM", "value": 27.8, "unit": "%"}]}, {"smiles": "CC[C@H](NC(=O)c1cc2c(F)cccc2[nH]1)c1ccccc1", "values": [{"measurement": "growth", "setting": "[1]; 25 µM", "value": 77.9, "unit": "%"}, {"measurement": "growth", "setting": "[1]; 100 µM", "value": 99, "unit": "%"}, {"measurement": "growth", "setting": "[2]; 25 µM", "value": "8.07% (active)"}, {"measurement": "growth", "setting": "[2]; 100 µM", "value": "5.18% (active)"}]}, {"smiles": "O=c1[nH]c2ccccc2n1CCCN1CCN(C(c2ccccc2)c2ccccc2)CC1", "values": [{"measurement": "growth", "setting": "[1]; 25 µM", "value": 103, "unit": "%"}, {"measurement": "growth", "setting": "[1]; 100 µM", "value": 28.7, "unit": "%"}, {"measurement": "growth", "setting": "[2]; 25 µM", "value": 91.1, "unit": "%"}, {"measurement": "growth", "setting": "[2]; 100 µM", "value": "5.01% (active)"}]}, {"smiles": "Cc1cc(Nc2cn3cc(-c4cnn(C(F)F)c4)ccc3n2)nc(C)n1", "values": [{"measurement": "growth", "setting": "[1]; 25 µM", "value": 94.1, "unit": "%"}, {"measurement": "growth", "setting": "[1]; 100 µM", "value": 83.8, "unit": "%"}, {"measurement": "growth", "setting": "[2]; 25 µM", "value": 95.2, "unit": "%"}, {"measurement": "growth", "setting": "[2]; 100 µM", "value": 58.6, "unit": "%"}]}, {"smiles": "CC(C)OC(=O)[C@H](C)N[P@](=O)(OC[C@H]1O[C@@H](n2ccc(=O)[nH]c2=O)[C@](C)(F)[C@@H]1O)Oc1ccccc1", "values": [{"measurement": "growth", "setting": "[1]; 25 µM", "value": 112, "unit": "%"}, {"measurement": "growth", "setting": "[1]; 100 µM", "value": 108, "unit": "%"}, {"measurement": "growth", "setting": "[2]; 25 µM", "value": 94.5, "unit": "%"}, {"measurement": "growth", "setting": "[2]; 100 µM", "value": 85.7, "unit": "%"}]}, {"smiles": "Cc1cc(C)c2cc(C(=O)N[C@@H](C)c3ccccc3)[nH]c2c1", "values": [{"measurement": "growth", "setting": "[1]; 25 µM", "value": 86.1, "unit": "%"}, {"measurement": "growth", "setting": "[1]; 100 µM", "value": 87.5, "unit": "%"}, {"measurement": "growth", "setting": "[2]; 25 µM", "value": "7.91% (active)"}, {"measurement": "growth", "setting": "[2]; 100 µM", "value": 69.4, "unit": "%"}]}, {"smiles": "OC[C@H]1NC[C@H](O)[C@@H](O)[C@H]1O", "values": [{"measurement": "growth", "setting": "[1]; 25 µM", "value": 94.7, "unit": "%"}, {"measurement": "growth", "setting": "[1]; 100 µM", "value": 100, "unit": "%"}, {"measurement": "growth", "setting": "[2]; 25 µM", "value": 101, "unit": "%"}, {"measurement": "growth", "setting": "[2]; 100 µM", "value": 91.1, "unit": "%"}]}, {"smiles": "C[C@H](/N=C(\\N)c1cc2c(F)cc(F)cc2[nH]1)c1ccccc1", "values": [{"measurement": "growth", "setting": "[1]; 25 µM", "value": 98.5, "unit": "%"}, {"measurement": "growth", "setting": "[1]; 100 µM", "value": "15.3% (active)"}, {"measurement": "growth", "setting": "[2]; 25 µM", "value": 35, "unit": "%"}, {"measurement": "growth", "setting": "[2]; 100 µM", "value": "5.98% (active)"}]}, {"smiles": "Cc1cc(Nc2cc(N)ncn2)c(=O)n2c1C(=O)NC21CCCCC1", "values": [{"measurement": "growth", "setting": "[1]; 25 µM", "value": 111, "unit": "%"}, {"measurement": "growth", "setting": "[1]; 100 µM", "value": 107, "unit": "%"}, {"measurement": "growth", "setting": "[2]; 25 µM", "value": 85.9, "unit": "%"}, {"measurement": "growth", "setting": "[2]; 100 µM", "value": 84.7, "unit": "%"}]}, {"smiles": "O=C(Nc1cnc2ccccc2c1)c1ccccc1C(=O)c1ccc(F)cc1", "values": [{"measurement": "growth", "setting": "[1]; 25 µM", "value": 88.2, "unit": "%"}, {"measurement": "growth", "setting": "[1]; 100 µM", "value": 95.5, "unit": "%"}, {"measurement": "growth", "setting": "[2]; 25 µM", "value": 92.9, "unit": "%"}, {"measurement": "growth", "setting": "[2]; 100 µM", "value": 91.8, "unit": "%"}]}, {"smiles": "O=C(Nc1ncccc1O)c1ccc(N2CCOCC2)nc1", "values": [{"measurement": "growth", "setting": "[1]; 25 µM", "value": 90, "unit": "%"}, {"measurement": "growth", "setting": "[1]; 100 µM", "value": 81.4, "unit": "%"}, {"measurement": "growth", "setting": "[2]; 25 µM", "value": 92.8, "unit": "%"}, {"measurement": "growth", "setting": "[2]; 100 µM", "value": 95.8, "unit": "%"}]}, {"smiles": "Cc1nn(-c2cccc(Cl)c2)c2c1C(C(=O)c1ccc3c(c1)OCO3)CC(=O)N2", "note": "(centres undefined)", "values": [{"measurement": "growth", "setting": "[1]; 25 µM", "value": 87.3, "unit": "%"}, {"measurement": "growth", "setting": "[1]; 100 µM", "value": 91.7, "unit": "%"}, {"measurement": "growth", "setting": "[2]; 25 µM", "value": 68.8, "unit": "%"}, {"measurement": "growth", "setting": "[2]; 100 µM", "value": 88.3, "unit": "%"}]}, {"smiles": "CC(=O)[C@@]1(O)CC[C@H]2[C@H]3CCC4=CC(=O)CC[C@@]4(C)[C@H]3CC[C@@]21C", "values": [{"measurement": "growth", "setting": "[1]; 25 µM", "value": 92.2, "unit": "%"}, {"measurement": "growth", "setting": "[1]; 100 µM", "value": 106, "unit": "%"}, {"measurement": "growth", "setting": "[2]; 25 µM", "value": 80.2, "unit": "%"}, {"measurement": "growth", "setting": "[2]; 100 µM", "value": 83.8, "unit": "%"}]}]}
